Experimental findings from PubChem BioAssay (NCATS) are described below.

Values without a mark were called inactive. Inconclusive results are not listed. Calls of active or inactive are those of the source. Unless noted, the call rests on the fitted dose curve; in most records, active means well fitted curve in either direction with a large enough effect (not every such curve was filed as active); inconclusive means small, poorly fitted or top-dose-only effect, or another doubt; inactive means flat fitted curve, though single readings scatter. Some results are limits rather than exact numbers.

Experiment [1] is described as follows: AP1 Signaling Pathway (AID 357).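 Further: ME-180 reporter cells stimulated with EGF at its EC50 level; on the % scale 0 is the no-effect control and ±100 the full control effect.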 Particulars: ME-180 AP-1-bla reporter, EGF-induced, beta-lactamase ratio, 5 h; at 7.69 µM (top of the series) unless noted. A digest of the protocol: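 Modulation of EGF-driven AP-1 transcription was assessed with a beta-lactamase reporter in ME-180 cells. Compound and EC50 EGF were co-incubated 5 hours at 37 °C before 2.5-hour CCF4 loading at room temperature and dual-emission reading.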

The target in experiment [2] is Cytochrome P450 1A2 (Homo sapiens) (UniProt P05177). Kind of experiment: p450-cyp1a2 (AID 410; calls by dose curve; further: potency means the concentration at half of the fitted maximal effect;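 on activity change, negative = inhibition: -100% = full effect of reference inhibitor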). A digest of the protocol: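 20nM CYP1A2, 100uM Luciferin-ME (=Km), 100mM KPO4; cpd 10 min RT; +NADPH regen, 60 min RT; stop/detect 20 min; luminescence. Normalized to furafylline 57 uM = full inhibition.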
Chain of Cytochrome P450 1A2 (Homo sapiens) (P05177 whole entry, looked up): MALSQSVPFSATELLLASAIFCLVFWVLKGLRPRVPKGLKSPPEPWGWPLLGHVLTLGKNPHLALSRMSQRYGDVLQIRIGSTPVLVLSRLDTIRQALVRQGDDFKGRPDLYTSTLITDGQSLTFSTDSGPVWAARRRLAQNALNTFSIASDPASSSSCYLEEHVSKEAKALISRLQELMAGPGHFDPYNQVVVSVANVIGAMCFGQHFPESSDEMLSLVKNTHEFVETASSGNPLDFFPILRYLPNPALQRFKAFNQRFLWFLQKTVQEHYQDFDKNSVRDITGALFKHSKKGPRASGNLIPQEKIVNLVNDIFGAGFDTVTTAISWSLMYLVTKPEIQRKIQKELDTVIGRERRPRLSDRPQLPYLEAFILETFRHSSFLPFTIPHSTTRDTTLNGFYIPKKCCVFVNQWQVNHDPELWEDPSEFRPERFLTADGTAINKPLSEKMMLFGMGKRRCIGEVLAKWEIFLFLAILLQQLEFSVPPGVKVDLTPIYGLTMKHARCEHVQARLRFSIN
The nature of experiment [3]: NFAT Signaling Pathway (AID 444).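 Further: carbachol stimulus at about its EC50 of 1 µM final; on the % scale 0 is the no-effect control and ±100 the full control effect.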 The settings on record: Jurkat NFAT-bla M1, carbachol, beta-lactamase ratio, 5 h; at 7.69 µM (top of the series) unless noted. A digest of the protocol: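 Read-out: CCF4 FRET ratio (460 nm/530 nm) after 1 h RT dye loading, used for %activity and AC50 from titration series. Cells: Jurkat NFAT-β-lactamase/M1 line, treated with compound plus 1 uM carbachol for 5 h, 37 °C.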

A short description of experiment [4]: Stat Signaling Pathway (AID 446).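 Further: ME-180 cervical cancer cells given 40 pM IL-6 alongside compound; SIE-controlled beta-lactamase reporter measured as 460/530 nm FRET emission ratio; on the % scale 0 is the no-effect control and ±100 the full control effect.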 The settings on record: ME-180 (cervical carcinoma) SIE beta-lactamase reporter, IL-6 stimulated, 5 h; at 7.69 µM (top of the series) unless noted. The essentials:
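Compound effects on IL-6-induced STAT reporter activity were measured in ME-180 cells. After overnight culture, cells were co-treated with 40 pM IL-6 for 5 hrs before beta-lactamase substrate loading at room temperature.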

Experiment [5] has as its target Glucocorticoid receptor (Homo sapiens) (UniProt P04150). Kind of experiment: GR-GFP Redistribution (AID 450;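 active means compounds whose dose series gives a full or clear partial fitted curve of increased nuclear translocation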; further: potency means the concentration at half of the fitted maximal effect). The settings on record: U2OS GR-GFP nuclear translocation, laser cytometry, 2 h.
The target is the same in experiment [6]. Kind of experiment: GR-EFC Redistribution (AID 451; calls by dose curve; further: potency means the concentration at half of the fitted maximal effect). The settings on record: CHO-K1 GR-EFC translocation, beta-gal luminescence, 2 h. The essentials: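 Translocation of GR-ED fusion to nuclear EA restores b-gal, read by luminescence after 1 h room-temperature detection. Engineered CHO-K1 biosensor cells, 1,000/well, exposed 2 h at 37 C to titrations up to 46 uM final.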

Experiment [7] concerns the target Mitogen-activated protein kinase 10 (Mus musculus) (UniProt Q61831). Kind of experiment: JNK3 AlphaScreen Assay (AID 530).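 Further: kinase came from lysate of stimulated human HepG2 cells; signal reports phosphorylation of biotinylated GST-cJun 1-79 at Ser73 with 10 µM ATP; on the % scale 0 is the no-effect control and ±100 the full control effect.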 The essentials: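 Kinase buffer: 20 mM Tris-HCl pH 7.6, 10 mM MgCl2, 1 mM DTT, 0.1 mM Na3VO4, 0.01% Tween-20; ATP 10 uM. Substrate biotin-GST-cJun(1-79), enzyme from activated HepG2 lysates. Detection by Ser73 phospho-antibody AlphaScreen.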
Background: Alpha assays give light when donor and acceptor beads are brought close together.

Experiment [8] addresses 3',5'-cyclic-AMP phosphodiesterase 4B (Homo sapiens) (UniProt Q07343). Kind of experiment: qHTS Assay for Inhibitors of PDE-IV (AID 607; active means well fitted activation curve with a large enough effect in the main read-out, with a control signal flat, not every such curve was filed as active; further: % of control where 0% means no effect). A digest of the protocol: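 ACTOne HEK293 cells carry a modified cAMP-gated CNG channel and express endogenous PDE4; plated 1000 cells/well, compounds up to 22.9 uM final. Membrane-potential dye fluorescence (ex 535/em 590) was read; parental cells received 10 uM forskolin + 100 uM RO 20-1724.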

In experiment [9] the target is Guanine nucleotide-binding protein G(i) subunit alpha-1 (Homo sapiens) (UniProt P63096). Kind of experiment: qHTS Assay for Inhibitors of RGS12 GoLoco Motif Activity (Green Fluorophore) (AID 879; active means well fitted curve in the direction sought with a large enough effect; an effect the other way counts as inactive or inconclusive;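 further: 0% = labeled peptide with Gαi1 and full inhibition = labeled peptide alone without protein; negative values mean loss of peptide binding seen as reduced polarization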). A digest of the protocol: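 A drop in FITC polarization marked displacement of the FITC-tagged RGS12 GoLoco peptide (10 nM) from Gαi1 (50 nM). Compounds were incubated 10 min at room temperature in Tris pH 7.5 buffer containing 150 mM NaCl, 0.1 mM GDP and 0.05% NP40; unlabeled peptide titration served as control.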
Chain of Guanine nucleotide-binding protein G(i) subunit alpha-1 (Homo sapiens) (P63096 whole entry, looked up): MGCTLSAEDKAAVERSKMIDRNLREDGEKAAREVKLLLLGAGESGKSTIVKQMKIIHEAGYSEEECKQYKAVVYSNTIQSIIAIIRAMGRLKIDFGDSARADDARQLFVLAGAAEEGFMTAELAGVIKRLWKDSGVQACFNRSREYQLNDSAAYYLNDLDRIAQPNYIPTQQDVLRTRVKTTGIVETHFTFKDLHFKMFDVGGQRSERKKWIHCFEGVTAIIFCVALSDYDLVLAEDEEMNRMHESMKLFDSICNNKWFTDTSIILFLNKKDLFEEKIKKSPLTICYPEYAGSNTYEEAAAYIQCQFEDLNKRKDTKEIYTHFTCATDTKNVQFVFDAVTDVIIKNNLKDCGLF

A short description of experiment [10]: qHTS Assay for Identification of Small Molecule Agonists for Thrombopoietin (TPO) Signaling Pathway (AID 917; active means well fitted curve in the direction sought with a large enough effect; an effect the other way counts as inactive or inconclusive; further: on the % scale 0 is the no-effect control and ±100 the full control effect). The essentials:
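First, Ba/F3 cells with human TPO receptor were held overnight without IL-3. Next, compounds and TPO (26 pM final) were added. After 24 hrs at 37 C, luciferase detection reagent was added and luminescence measured following 10 min at room temperature.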
For orientation: Quantitative high-throughput screening tests each substance at several concentrations.

For experiment [11], the target named is Pyruvate kinase (Leishmania mexicana) (UniProt Q27686). Kind of experiment: qHTS Validation Assay for Inhibitors of Leishmania Mexicana Pyruvate Kinase (AID 945; active means well fitted curve in the direction sought with a large enough effect; an effect the other way counts as inactive or inconclusive;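 further: 0% = DMSO only neutral control wells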). The essentials: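 Purified LmPYK (E451W mutant, 0.2 nM) was incubated 1 h at room temperature with 0.5 mM PEP and 0.1 mM ADP in 50 mM imidazole pH 7.2, 50 mM KCl, 7 mM MgCl2; ATP formed was read by PKLight luminescence, normalized to DMSO wells.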
Chain of Pyruvate kinase (Leishmania mexicana) (Q27686 2-499 E452W): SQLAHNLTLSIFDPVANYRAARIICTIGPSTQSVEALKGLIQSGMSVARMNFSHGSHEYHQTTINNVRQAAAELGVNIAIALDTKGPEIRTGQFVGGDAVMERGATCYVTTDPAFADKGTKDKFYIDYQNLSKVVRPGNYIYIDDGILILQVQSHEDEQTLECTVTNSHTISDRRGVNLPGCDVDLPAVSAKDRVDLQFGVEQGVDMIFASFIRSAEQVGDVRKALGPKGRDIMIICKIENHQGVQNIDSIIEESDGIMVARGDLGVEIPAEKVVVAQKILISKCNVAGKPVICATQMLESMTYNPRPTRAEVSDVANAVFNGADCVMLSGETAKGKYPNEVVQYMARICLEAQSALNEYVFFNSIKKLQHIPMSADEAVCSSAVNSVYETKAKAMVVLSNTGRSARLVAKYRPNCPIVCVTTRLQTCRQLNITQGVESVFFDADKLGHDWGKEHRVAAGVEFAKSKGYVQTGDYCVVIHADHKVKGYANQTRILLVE

Experiment [12] deals with Alpha-galactosidase A (Homo sapiens) (UniProt P06280). Kind of experiment: Counterscreen for Glucocerebrosidase Inhibitors: qHTS Assay for Human alpha-Galactosidase at pH 4.5 (AID 992; active means well fitted curve in the direction sought with a large enough effect; an effect the other way counts as inactive or inconclusive; further: 0% is about no effect). A digest of the protocol: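 Citrate buffer pH 4.5, Tween-20 0.005%. Enzyme 2 nM, substrate 80 uM, 20 min RT. Stop pH 10. Fluorescence Ex 365/Em 440. AC50 by Hill fit.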
Chain of Alpha-galactosidase A (Homo sapiens) (P06280 whole entry, looked up): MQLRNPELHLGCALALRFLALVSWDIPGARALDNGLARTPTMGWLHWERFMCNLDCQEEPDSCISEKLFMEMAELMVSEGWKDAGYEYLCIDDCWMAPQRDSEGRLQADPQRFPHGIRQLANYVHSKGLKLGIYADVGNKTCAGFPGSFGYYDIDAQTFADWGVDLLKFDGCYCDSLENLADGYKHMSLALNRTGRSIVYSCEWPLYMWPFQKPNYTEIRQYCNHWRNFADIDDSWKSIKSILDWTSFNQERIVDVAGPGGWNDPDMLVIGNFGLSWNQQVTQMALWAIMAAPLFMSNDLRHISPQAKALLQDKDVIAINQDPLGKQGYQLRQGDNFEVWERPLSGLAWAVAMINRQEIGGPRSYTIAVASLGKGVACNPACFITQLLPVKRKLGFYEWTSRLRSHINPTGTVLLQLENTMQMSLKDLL
Experiment [13] has as its target alpha-glucosidase (Oryza sativa, rice) (UniProt Q653V4). Kind of experiment: Counterscreen for Glucocerebrosidase Inhibitors: qHTS Assay for Rice alpha-Glucosidase at pH 5.0 (AID 997; active means well fitted curve in the direction sought with a large enough effect; an effect the other way counts as inactive or inconclusive;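 further: 0% = full activity with enzyme and -100% = basal without enzyme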). The essentials: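 Endpoint fluorogenic assay at pH 5.0: compounds (0.7 nM to 77 uM) titrated against 4 nM rice enzyme and 400 uM 4-MU-alpha-glucoside for 20 min at room temperature; NaOH/glycine stop, read ex 365/em 440 nm, Hill-fitted AC50.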
Background: Counterscreens check selectivity or assay interference.

Experiment [14] concerns the target Muscarinic acetylcholine receptor M1 (Rattus norvegicus) (UniProt P08482). Kind of experiment: qHTS Assay for Antagonists of Acetylcholine Muscarinic M1 Receptor: Kinetic Measurement of Intracellular Calcium Response (AID 943; active means well fitted curve in the direction sought with a large enough effect; an effect the other way counts as inactive or inconclusive;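 further: Fluo-4 calcium signal as peak divided by basal fluorescence over 4 min; nearly all actives have a fitted effect of over 75% in size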). A digest of the protocol:
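Read-out: peak over basal Fluo-4 fluorescence, kinetic at 1 Hz for 4 min after EC80 carbachol (100 nM final). Rat M1-CHO cells, dye loaded 1 h at 37C, compound added 10 min before agonist.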

Experiment [15] has the same target. Kind of experiment: qHTS Assay for Antagonists of Acetylcholine Muscarinic M1 Receptor: Measurement of IP-One Response (AID 944; active means well fitted curve in the direction sought with a large enough effect; an effect the other way counts as inactive or inconclusive; further: nearly all actives have a fitted effect of over 75% in size). A digest of the protocol:
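Read-out: HTRF competition between d2-IP1 and Eu-cryptate anti-IP1 antibody, emission 620 and 665 nm. Stimulus was carbachol, EC80 (200 nM), for 30 min in M1-CHO cells (rat receptor), after 10 min compound pre-treatment.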

The target of experiment [16] is Pyruvate kinase PKM (Homo sapiens) (UniProt P14618). Kind of experiment: qHTS Assay for Activators of Human Muscle Pyruvate Kinase (AID 954; active means well fitted curve in the direction sought with a large enough effect, not every such curve was filed as active;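 further: 0% = uninhibited enzyme and -100% = no enzyme or full thiadiazolimine inhibition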). A digest of the protocol:
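A coupled luminescent readout tracked ATP made from ADP by purified PKM2. Final conditions included 0.1 nM enzyme, PEP and ADP at 0.5 and 0.1 mM, pH 7.2 imidazole buffer with BSA, and a one-hour room-temperature reaction.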

Experiment [17] deals with Cytochrome P450 2D6 (Homo sapiens) (UniProt P10635). Kind of experiment: qHTS Assay for Inhibitors and Substrates of Cytochrome P450 2D6 (AID 891; active means well fitted curve in the direction sought with a large enough effect; an effect the other way counts as inactive or inconclusive;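 further: luciferin methyl ether substrate demethylated by CYP2D6 with NADPH regeneration; on the % scale 0 is the no-effect control and ±100 the full control effect; nearly all actives have a fitted effect of over 60% in size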). A digest of the protocol:
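Luminescent read-out of luciferin formed by 5 nM human CYP2D6 demethylating 30 uM Luciferin-ME EGE (Km level) over 60 min at room temperature after NADPH regeneration addition. Data normalized to full inhibition by 1.43 uM quinidine.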

Experiment [18] has as its target Cytochrome P450 2C19 (Homo sapiens) (UniProt P33261). Kind of experiment: qHTS Assay for Inhibitors and Substrates of Cytochrome P450 2C19 (AID 899; active means well fitted curve in the direction sought with a large enough effect; an effect the other way counts as inactive or inconclusive; further: on the % scale 0 is the no-effect control and ±100 the full control effect; nearly all actives have a fitted effect of over 60% in size). A digest of the protocol: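 5nM enzyme + 10uM Luciferin-H EGE (=KM), 50mM KPO4; cpd pin-transferred, 10 min 37C; NADPH regen, 60 min 37C; stopped w/ luciferin detection reagent, 20 min; luminescence. Normalized to 57uM ketoconazole (AC100).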

For experiment [19], the target named is Cytochrome P450 3A4 (Homo sapiens) (UniProt P08684). Kind of experiment: qHTS Assay for Activators of Cytochrome P450 3A4 (AID 885; active means well fitted curve in the direction sought with a large enough effect; an effect the other way counts as inactive or inconclusive; further: nearly all actives have a fitted effect of over 65% in size). The essentials: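 CYP3A4 activity: Luciferin-PPXE O-dealkylation, 25uM substrate, 200mM KPO4, RT throughout. Read-out is luciferase luminescence; higher values reflect activation.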

Chain of 3',5'-cyclic-AMP phosphodiesterase 4B (Homo sapiens) (Q07343 whole entry, looked up): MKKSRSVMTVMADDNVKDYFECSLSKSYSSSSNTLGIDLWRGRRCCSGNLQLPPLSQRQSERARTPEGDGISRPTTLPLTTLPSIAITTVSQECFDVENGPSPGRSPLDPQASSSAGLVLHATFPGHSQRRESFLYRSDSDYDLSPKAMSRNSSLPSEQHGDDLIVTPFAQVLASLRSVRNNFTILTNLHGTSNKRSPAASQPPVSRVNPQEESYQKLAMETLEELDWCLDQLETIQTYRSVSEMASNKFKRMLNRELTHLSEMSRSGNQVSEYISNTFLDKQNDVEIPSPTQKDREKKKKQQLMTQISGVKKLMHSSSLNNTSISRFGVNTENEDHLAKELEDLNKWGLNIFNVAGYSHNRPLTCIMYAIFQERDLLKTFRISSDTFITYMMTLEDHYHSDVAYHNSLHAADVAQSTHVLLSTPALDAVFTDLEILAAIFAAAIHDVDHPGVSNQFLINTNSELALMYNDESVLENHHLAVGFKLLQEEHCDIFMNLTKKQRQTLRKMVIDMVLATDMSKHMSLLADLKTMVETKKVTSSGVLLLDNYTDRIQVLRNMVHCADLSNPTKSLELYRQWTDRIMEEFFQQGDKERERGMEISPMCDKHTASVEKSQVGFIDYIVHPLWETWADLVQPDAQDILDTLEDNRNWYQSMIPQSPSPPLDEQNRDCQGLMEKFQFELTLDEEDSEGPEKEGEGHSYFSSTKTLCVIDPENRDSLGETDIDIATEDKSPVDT
Chain of Muscarinic acetylcholine receptor M1 (Rattus norvegicus) (P08482 whole entry, looked up): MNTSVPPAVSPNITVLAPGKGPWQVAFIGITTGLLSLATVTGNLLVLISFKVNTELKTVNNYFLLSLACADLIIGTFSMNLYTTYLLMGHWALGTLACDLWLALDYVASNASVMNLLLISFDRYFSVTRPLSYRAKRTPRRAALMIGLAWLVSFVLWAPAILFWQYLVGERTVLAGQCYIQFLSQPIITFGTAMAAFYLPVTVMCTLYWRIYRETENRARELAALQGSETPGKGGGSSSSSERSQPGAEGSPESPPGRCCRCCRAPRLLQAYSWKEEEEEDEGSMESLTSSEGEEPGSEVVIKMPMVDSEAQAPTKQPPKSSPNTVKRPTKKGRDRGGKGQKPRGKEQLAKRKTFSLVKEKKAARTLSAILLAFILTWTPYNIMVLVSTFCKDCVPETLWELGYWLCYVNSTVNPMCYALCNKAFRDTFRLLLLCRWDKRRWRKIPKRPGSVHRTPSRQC
Chain of Glucocorticoid receptor (Homo sapiens) (P04150 whole entry, looked up, the tested form may be a part): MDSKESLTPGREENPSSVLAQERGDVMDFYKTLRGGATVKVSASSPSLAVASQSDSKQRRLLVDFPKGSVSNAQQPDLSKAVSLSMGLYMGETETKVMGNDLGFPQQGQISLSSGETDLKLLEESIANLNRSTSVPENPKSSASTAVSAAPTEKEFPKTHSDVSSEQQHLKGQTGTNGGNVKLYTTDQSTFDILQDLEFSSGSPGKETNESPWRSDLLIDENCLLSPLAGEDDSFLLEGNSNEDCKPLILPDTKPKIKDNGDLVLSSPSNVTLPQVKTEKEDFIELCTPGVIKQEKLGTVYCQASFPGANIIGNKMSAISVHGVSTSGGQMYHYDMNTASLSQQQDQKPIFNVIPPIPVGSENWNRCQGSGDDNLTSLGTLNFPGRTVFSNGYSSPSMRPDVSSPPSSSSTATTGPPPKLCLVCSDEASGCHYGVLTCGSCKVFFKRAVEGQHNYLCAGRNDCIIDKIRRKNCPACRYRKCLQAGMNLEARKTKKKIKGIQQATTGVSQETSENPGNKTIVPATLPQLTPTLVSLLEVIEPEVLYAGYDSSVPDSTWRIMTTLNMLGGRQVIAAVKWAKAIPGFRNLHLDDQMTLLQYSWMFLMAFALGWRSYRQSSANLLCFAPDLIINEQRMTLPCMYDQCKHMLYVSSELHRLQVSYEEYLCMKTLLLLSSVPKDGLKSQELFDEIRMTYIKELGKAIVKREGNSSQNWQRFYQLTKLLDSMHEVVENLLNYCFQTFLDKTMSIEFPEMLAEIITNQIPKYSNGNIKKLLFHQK
Chain of Cytochrome P450 2C19 (Homo sapiens) (P33261 whole entry, looked up): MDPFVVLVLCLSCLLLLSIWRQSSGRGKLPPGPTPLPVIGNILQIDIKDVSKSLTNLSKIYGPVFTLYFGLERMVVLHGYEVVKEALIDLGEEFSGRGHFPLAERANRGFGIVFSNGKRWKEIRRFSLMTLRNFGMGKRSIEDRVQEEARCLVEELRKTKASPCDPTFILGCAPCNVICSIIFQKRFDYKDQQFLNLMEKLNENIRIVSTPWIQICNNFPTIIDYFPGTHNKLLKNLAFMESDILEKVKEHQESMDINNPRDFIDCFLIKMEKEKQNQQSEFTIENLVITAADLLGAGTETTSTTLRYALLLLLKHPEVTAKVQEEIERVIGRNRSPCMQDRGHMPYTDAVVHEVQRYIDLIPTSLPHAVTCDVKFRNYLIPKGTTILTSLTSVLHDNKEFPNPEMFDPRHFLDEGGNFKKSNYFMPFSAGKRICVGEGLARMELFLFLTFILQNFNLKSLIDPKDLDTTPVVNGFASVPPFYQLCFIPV
Chain of Cytochrome P450 2D6 (Homo sapiens) (P10635 whole entry, looked up): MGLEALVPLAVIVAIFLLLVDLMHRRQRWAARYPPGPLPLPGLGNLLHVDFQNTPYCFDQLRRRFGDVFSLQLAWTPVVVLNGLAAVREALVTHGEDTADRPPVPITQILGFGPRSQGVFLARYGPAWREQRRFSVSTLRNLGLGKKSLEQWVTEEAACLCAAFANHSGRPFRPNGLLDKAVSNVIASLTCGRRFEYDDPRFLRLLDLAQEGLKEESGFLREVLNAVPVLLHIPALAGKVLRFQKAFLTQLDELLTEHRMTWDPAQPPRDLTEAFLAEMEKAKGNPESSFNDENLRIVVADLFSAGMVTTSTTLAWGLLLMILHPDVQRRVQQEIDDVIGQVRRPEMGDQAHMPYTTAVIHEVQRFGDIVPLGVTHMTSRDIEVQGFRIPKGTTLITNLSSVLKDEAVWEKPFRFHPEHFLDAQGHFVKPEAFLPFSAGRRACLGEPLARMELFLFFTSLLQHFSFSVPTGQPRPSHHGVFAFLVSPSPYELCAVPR

Consider `OC[C@@H]1O[C@@H](n2cnc3c(NC4CCCC4)ncnc32)[C@@H](O)[C@H]1O`, for which the results for the activity change, negative = inhibition in [1] and in [3] were -0.201% [at 38 µM] and 1.91% [at 38 µM], respectively. Further, the Potency result in experiment [2], in experiment [7], in experiment [8] and in experiment [13] was “inactive” each time. Besides, in [4], the activity, negative = inhibition was 12.2% [at 38 µM]. Also, the Potency in experiment [5] and in experiment [6] was above 46 µM each time. The call in [9], in experiment [10], in experiment [11] and in experiment [12] was inactive.

Regarding `Nc1nc(Nc2ccccc2)nc2c1ncn2[C@@H]1O[C@@H](CO)[C@H](O)[C@@H]1O`, the activity change, negative = inhibition in [1] is -5.61% [at 38 µM]; in [3] it was -0.881% [at 38 µM]. The values for the Potency in experiment [2], in experiment [5] and in experiment [6] were 31.6 µM (active), above 46 µM and above 46 µM, respectively. Further, the activity, negative = inhibition in experiment [4] was 0.406% [at 38 µM]. The Potency entry in [7], in experiment [8], in experiment [14], in experiment [15] and in experiment [13] was “inactive” in each case. The result in [9], in [11], in experiment [16] and in [12] was inactive.

Consider `O=C(O)CSC1=NCCN1`, for which the values for the activity change, negative = inhibition in experiment [1] and in experiment [3] were 17% and 7.29%, respectively. Further, the Potency entry in experiment [2], in experiment [7], in experiment [8], in experiment [17] and in experiment [18] was “inactive” in each case. Further, the activity, negative = inhibition in experiment [4] was 4.64%. Moreover, the values for the Potency in [5] and in [6] were above 46 µM and above 9.22 µM, respectively.

With `Cc1sc2ccccc2[n+]1CCC(=O)O`, the activity change, negative = inhibition in experiment [1] was 3.36%; in [3] it was 16.6%. For the same compound, the Potency entry in experiment [2], in [7], in experiment [8] and in [17] was “inactive” each time. Moreover, the activity, negative = inhibition in experiment [4] was 8%. Further, the Potency in experiment [5] was above 46 µM; in experiment [6], above 9.22 µM.

For `C[N@+]1(CCC(=O)c2ccccc2)CC[C@H]2CC[C@H](C2)C1`, the activity change, negative = inhibition in experiment [1] was 2.46%; in [3] it was 3.4%. Further, the Potency result in experiment [2], in experiment [7], in [8] and in experiment [18] was “inactive” in each case. Moreover, the activity, negative = inhibition in [4] is 1.34%. Besides, the Potency in [5] is above 46 µM; in [6], above 9.22 µM.

In the case of `Nc1ncnc2c1nc(Sc1ccc(Cl)cc1)n2[C@@H]1O[C@H]2COP(=O)(O)O[C@@H]2[C@H]1O`, the activity change, negative = inhibition is 6.42% [at 38 µM] in experiment [1] and -0.761% [at 38 µM] in experiment [3]. In addition, the Potency result in [2], in [7], in [8], in experiment [14], in experiment [15] and in experiment [13] was “inactive” throughout. The activity, negative = inhibition in experiment [4] is 5.32% [at 38 µM]. For the same compound, the Potency in experiment [5] and in experiment [6] was above 46 µM each time. The compound was called inactive in experiment [10], in [11] and in [12].

For `COc1ncc2nc(-c3cc(F)cc(F)c3)c(=O)n(C3CC3)c2n1`, the results for the activity change, negative = inhibition in experiment [1] and in experiment [3] were 5.87% and -2%, respectively. Further, the Potency in experiment [2] was 1.58 µM (active); in experiment [5], above 9.22 µM; in [6], above 46 µM. The activity, negative = inhibition in experiment [4] is -19.2%. In addition, the Potency entry in [7], in experiment [8] and in experiment [19] was “inactive” throughout.
